The record followed here is PMC7862700, “An all-to-all approach to the identification of sequence-specific readers for epigenetic DNA modifications on cytosine”.

Common to all, as to assay: DAPPL (digital affinity profiling via proximity ligation, sequencing); 10 mM Tris-HCl pH 7.5, 50 mM NaCl, 1 mM DTT, 4% glycerol, room temperature, 30 min; GST-TFs on glutathione beads, 16-mer random dsDNA library, 0.1% formaldehyde crosslink after washing; high values mean tight binding
One experiment addresses T1, FEV (Homo sapiens, UniProt Q99581 1-238).
T1 sequence: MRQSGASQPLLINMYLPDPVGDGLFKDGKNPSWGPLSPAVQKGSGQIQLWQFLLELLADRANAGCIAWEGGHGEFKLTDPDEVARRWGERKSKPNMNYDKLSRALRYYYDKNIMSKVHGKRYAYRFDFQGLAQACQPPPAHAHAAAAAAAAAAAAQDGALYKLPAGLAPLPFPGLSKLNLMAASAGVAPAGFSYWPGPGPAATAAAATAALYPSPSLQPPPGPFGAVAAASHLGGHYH
Conditions: protein: recombinant; tags: N-terminal GST; dsDNA, one strand shown. Summed up:
(§1)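 Each value of binding signal is a hexamer's read frequency for a factor divided by the same hexamer's frequency in the tag-only sample. Barcoded, bead-captured GST fusions of human transcription factors made in yeast were pooled with that sample and incubated with 200 nmole of a random double-stranded 16-mer DNA library in Tris/NaCl/DTT/glycerol buffer at room temperature for 30 min. Washing, 0.1% formaldehyde crosslinking, proximity ligation, PCR and Illumina NextSeq500 sequencing followed.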

The target in the next experiment is ETV5 (Homo sapiens, UniProt P41161 1-510). Conditions: protein: recombinant; tags: N-terminal GST; dsDNA, one strand shown. Summed up: as §1
The target in a further experiment is HSF1 (Homo sapiens, UniProt Q00613 1-529). To be noted: protein: recombinant; tags: N-terminal GST; chain copies: 3; dsDNA, one strand shown. The method in brief: as §1
The target in another experiment is T2, SPIC (Homo sapiens, UniProt Q8N5J4 1-248).
T2 sequence: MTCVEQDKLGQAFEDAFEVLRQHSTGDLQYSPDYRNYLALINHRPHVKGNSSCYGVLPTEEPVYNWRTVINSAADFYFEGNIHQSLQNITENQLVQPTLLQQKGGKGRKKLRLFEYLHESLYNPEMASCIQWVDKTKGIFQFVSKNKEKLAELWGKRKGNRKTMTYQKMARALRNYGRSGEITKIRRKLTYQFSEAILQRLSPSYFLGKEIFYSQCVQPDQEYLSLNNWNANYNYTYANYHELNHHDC
To be noted: protein: recombinant; tags: N-terminal GST; dsDNA, one strand shown. Summed up: as §1

In a further experiment the target is ELF4 (Homo sapiens, UniProt Q99607 1-663). Conditions: protein: recombinant; tags: N-terminal GST; dsDNA, one strand shown. The method in brief:
as §1

The next experiment addresses T3, ELK4 (Homo sapiens, UniProt P28324-2 1-405).
T3 sequence: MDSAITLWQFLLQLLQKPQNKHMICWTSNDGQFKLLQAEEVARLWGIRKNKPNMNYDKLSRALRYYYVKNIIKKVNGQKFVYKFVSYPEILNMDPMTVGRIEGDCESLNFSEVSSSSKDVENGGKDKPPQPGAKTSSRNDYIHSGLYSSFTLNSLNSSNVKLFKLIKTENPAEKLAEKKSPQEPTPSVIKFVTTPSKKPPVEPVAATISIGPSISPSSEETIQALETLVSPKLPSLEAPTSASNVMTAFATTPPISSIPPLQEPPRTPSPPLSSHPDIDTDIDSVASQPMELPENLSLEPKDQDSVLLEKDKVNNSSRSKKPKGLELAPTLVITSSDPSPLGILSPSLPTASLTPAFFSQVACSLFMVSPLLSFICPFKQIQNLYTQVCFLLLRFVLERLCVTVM
Conditions: protein: recombinant; tags: N-terminal GST; dsDNA, one strand shown. The method in brief: as §1

The target in the next experiment is T4, ETV2 (Homo sapiens, UniProt O00321 1-342).
T4 sequence: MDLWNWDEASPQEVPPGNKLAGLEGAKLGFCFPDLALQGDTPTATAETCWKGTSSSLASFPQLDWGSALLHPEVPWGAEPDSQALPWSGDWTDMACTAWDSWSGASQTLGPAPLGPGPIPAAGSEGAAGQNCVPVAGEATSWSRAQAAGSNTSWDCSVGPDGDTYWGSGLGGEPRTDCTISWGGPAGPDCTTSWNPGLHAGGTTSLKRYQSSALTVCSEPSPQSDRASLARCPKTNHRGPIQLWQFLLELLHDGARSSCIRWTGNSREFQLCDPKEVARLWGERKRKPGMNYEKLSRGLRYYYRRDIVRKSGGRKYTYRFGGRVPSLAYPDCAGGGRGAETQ
Conditions: protein: recombinant; tags: N-terminal GST; dsDNA, one strand shown. The method in brief: as §1

In the next experiment the target is T5, ELF3 (Homo sapiens, UniProt P78545 1-371).
T5 sequence: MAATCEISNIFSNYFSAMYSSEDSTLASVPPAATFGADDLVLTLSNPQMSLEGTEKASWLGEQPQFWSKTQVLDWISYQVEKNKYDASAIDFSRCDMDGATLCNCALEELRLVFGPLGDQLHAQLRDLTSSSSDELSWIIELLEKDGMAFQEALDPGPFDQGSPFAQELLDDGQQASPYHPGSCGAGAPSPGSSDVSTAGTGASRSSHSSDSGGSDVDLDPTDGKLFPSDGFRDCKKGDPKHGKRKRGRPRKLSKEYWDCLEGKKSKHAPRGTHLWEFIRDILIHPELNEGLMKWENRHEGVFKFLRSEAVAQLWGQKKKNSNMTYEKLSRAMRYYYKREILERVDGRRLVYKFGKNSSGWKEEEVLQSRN
Conditions: protein: recombinant; tags: N-terminal GST; dsDNA, one strand shown. Summed up:
as §1

The next experiment concerns the target CRX (Homo sapiens, UniProt O43186 1-299). To be noted: protein: recombinant; tags: N-terminal GST; dsDNA, one strand shown. The method in brief:
as §1

For a further experiment, the target named is ETV1 (Homo sapiens, UniProt P50549 1-477). Conditions: protein: recombinant; tags: N-terminal GST; dsDNA, one strand shown. Summed up: as §1
A further experiment addresses T6, ERF (Homo sapiens, UniProt P50548 1-548).
T6 sequence: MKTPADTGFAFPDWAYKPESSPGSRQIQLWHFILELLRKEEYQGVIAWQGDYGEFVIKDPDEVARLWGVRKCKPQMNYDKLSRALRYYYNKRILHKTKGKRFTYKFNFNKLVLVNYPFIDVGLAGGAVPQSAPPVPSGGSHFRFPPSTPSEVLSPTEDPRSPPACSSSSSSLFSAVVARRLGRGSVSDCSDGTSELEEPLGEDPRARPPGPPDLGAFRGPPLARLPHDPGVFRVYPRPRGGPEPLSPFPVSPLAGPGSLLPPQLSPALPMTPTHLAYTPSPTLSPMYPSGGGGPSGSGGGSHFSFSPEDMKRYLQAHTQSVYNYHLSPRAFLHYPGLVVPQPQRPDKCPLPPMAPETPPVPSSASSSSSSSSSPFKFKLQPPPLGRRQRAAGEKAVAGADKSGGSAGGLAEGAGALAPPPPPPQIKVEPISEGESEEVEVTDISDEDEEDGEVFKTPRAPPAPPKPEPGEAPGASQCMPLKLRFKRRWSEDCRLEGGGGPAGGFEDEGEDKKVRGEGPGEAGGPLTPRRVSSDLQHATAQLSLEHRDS
Conditions: protein: recombinant; tags: N-terminal GST; dsDNA, one strand shown. Summed up:
as §1

In another experiment the target is T7, ETV3L (Homo sapiens, UniProt Q6ZN32 1-361).
T7 sequence: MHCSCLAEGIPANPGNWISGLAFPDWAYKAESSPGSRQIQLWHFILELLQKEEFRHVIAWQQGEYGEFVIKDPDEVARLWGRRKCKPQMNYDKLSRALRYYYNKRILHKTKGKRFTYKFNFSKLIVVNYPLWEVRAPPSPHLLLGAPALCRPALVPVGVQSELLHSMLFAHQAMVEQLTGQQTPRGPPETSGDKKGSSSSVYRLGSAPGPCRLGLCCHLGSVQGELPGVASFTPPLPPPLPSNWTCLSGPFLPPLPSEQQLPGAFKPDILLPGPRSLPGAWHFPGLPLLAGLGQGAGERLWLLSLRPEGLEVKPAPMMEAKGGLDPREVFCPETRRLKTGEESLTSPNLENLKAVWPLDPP
To be noted: protein: recombinant; tags: N-terminal GST; dsDNA, one strand shown. The method in brief:
as §1

Another experiment deals with T8, ETS2 (Homo sapiens, UniProt P15036 1-469).
T8 sequence: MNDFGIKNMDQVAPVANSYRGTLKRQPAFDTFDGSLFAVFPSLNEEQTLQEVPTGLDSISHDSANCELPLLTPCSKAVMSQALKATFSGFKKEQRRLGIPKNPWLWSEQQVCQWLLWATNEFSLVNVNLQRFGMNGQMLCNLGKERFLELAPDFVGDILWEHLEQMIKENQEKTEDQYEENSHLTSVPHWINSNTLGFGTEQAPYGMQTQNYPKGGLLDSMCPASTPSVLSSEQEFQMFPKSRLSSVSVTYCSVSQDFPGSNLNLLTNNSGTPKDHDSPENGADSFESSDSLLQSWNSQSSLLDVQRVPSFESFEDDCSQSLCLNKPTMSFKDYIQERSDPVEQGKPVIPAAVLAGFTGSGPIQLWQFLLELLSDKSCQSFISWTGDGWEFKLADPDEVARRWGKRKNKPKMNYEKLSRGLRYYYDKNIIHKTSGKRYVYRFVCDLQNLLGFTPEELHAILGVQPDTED
Conditions: protein: recombinant; tags: N-terminal GST; dsDNA, one strand shown. Summed up:
as §1

The target of another experiment is T9, SPDEF (Homo sapiens, UniProt O95238 1-335).
T9 sequence: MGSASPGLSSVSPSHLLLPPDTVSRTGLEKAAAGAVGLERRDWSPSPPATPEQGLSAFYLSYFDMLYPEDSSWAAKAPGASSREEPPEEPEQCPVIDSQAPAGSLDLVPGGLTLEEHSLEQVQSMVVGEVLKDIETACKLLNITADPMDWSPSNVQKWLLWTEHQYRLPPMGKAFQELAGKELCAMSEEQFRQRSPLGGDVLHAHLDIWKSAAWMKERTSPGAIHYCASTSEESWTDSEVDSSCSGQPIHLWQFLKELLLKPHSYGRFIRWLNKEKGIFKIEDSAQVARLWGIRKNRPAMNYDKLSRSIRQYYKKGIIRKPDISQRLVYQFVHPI
To be noted: protein: recombinant; tags: N-terminal GST; dsDNA, one strand shown. The method in brief: as §1

A further experiment concerns the target T10, ETV7 (Homo sapiens, UniProt Q9Y603 1-341).
T10 sequence: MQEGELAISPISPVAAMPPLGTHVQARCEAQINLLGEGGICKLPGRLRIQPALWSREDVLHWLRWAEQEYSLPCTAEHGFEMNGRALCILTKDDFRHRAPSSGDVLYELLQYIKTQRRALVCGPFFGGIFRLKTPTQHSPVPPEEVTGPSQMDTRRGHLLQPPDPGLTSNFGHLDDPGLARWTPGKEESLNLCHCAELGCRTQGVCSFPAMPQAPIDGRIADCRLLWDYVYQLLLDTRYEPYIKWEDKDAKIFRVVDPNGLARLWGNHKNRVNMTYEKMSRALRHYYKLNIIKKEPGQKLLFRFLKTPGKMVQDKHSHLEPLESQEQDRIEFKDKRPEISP
Conditions: protein: recombinant; tags: N-terminal GST; dsDNA, one strand shown. Summed up:
as §1

The target of the next experiment is T11, ELF5 (Homo sapiens, UniProt Q9UKW6-2 1-255).
T11 sequence: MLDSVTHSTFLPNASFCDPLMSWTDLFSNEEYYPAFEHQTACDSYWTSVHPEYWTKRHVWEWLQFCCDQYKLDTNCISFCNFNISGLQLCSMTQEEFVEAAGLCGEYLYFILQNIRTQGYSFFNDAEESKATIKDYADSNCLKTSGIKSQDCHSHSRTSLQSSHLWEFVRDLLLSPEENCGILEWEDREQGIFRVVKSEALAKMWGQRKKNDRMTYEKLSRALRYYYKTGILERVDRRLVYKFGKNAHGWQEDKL
To be noted: protein: recombinant; tags: N-terminal GST; dsDNA, one strand shown. The method in brief: as §1

The next experiment deals with T12, ETV3 (Homo sapiens, UniProt P41162-2 1-143).
T12 sequence: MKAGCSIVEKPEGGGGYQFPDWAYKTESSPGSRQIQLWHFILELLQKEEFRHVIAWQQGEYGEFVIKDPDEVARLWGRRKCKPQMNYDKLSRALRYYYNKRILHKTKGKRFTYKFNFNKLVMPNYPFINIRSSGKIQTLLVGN
To be noted: protein: recombinant; tags: N-terminal GST; dsDNA, one strand shown. Summed up: as §1

The target in the next experiment is ETV6 (Homo sapiens, UniProt P41212 1-452). To be noted: protein: recombinant; tags: N-terminal GST; dsDNA, one strand shown. The method in brief:
as §1

ELF4, sequence (Q99607 whole entry): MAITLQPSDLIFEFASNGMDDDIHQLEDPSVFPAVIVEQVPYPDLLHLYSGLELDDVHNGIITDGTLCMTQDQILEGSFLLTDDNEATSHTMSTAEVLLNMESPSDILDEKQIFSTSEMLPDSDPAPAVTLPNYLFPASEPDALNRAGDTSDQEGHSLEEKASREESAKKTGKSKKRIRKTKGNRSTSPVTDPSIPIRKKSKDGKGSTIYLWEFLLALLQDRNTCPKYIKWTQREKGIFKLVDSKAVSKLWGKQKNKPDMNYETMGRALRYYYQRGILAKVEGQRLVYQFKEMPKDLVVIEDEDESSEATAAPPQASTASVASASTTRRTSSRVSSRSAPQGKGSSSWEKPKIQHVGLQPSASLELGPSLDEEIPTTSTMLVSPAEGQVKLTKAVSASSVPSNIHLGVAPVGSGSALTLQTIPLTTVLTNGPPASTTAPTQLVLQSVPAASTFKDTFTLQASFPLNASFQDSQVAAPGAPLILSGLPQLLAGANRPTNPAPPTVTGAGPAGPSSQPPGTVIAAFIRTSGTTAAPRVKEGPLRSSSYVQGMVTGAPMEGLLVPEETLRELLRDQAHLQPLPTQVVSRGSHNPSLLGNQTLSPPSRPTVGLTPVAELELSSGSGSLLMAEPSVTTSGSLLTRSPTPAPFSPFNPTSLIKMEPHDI
ETV5, sequence (P41161 whole entry): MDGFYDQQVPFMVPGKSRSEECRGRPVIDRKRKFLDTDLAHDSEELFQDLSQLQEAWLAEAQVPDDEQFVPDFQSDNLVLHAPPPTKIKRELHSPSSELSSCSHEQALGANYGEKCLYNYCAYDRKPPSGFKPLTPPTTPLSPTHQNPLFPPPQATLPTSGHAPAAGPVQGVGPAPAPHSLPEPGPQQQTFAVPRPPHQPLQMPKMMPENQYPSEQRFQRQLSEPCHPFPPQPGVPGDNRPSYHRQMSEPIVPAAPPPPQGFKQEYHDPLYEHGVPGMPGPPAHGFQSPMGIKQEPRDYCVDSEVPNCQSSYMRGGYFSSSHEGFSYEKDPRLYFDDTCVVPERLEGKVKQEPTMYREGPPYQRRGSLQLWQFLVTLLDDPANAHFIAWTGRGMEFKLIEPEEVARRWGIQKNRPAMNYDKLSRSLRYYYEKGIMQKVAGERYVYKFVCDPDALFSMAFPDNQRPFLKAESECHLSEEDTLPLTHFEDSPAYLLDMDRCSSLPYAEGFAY
ETV1, sequence (P50549 whole entry): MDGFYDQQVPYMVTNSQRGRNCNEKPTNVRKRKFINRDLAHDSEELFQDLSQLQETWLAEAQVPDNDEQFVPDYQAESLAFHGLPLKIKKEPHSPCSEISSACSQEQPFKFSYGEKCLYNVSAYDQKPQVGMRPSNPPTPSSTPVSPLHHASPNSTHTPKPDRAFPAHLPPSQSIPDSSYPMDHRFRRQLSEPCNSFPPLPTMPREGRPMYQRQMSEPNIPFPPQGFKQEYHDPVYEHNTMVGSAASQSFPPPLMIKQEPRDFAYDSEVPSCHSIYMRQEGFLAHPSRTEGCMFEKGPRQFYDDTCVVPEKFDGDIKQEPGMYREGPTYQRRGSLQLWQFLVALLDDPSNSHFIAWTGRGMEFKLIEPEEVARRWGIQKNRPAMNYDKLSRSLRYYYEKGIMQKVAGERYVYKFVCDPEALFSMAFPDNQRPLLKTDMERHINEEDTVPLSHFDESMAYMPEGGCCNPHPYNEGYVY
ETV6, sequence (P41212 whole entry): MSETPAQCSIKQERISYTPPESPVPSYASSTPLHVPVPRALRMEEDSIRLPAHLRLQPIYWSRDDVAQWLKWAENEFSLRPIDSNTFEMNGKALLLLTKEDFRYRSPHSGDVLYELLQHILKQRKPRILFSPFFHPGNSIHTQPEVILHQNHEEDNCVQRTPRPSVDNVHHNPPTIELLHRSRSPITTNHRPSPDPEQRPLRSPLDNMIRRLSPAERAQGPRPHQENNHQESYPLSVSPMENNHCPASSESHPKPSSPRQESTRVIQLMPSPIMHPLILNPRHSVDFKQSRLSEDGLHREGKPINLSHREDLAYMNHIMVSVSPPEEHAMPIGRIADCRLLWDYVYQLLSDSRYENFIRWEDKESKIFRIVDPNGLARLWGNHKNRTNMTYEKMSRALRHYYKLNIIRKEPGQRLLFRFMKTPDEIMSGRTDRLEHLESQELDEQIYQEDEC
CRX, sequence (O43186 whole entry): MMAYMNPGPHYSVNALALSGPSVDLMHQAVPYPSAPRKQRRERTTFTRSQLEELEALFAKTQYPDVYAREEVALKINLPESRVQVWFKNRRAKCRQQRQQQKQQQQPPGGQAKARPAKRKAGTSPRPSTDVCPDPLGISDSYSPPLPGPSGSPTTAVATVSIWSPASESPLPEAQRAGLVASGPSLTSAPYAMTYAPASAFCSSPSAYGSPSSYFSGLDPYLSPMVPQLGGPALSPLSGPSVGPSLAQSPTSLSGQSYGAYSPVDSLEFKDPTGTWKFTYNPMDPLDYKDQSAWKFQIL
HSF1, sequence (Q00613 whole entry): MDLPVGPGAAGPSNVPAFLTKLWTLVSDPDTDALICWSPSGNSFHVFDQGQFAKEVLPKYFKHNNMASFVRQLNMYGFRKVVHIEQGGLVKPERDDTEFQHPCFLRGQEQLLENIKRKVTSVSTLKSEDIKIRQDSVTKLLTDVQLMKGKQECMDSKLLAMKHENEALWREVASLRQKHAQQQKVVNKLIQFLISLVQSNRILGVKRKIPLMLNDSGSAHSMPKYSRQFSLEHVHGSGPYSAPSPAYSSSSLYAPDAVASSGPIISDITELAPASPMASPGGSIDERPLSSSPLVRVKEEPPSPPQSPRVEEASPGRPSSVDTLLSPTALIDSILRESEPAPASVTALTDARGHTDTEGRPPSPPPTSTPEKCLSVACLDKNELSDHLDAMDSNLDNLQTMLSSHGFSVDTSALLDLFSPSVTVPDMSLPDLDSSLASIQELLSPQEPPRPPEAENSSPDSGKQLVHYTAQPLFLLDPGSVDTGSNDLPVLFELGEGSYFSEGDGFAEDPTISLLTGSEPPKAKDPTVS

Turning to CACGTT, the binding signal with FEV is 1.26 fold enrichment (6-mer frequency, TF over GST control); in the experiment with ETV5, 1.3 fold enrichment (6-mer frequency, TF over GST control); with HSF1, 1.11 fold enrichment (6-mer frequency, TF over GST control); with SPIC, 1.33 fold enrichment (6-mer frequency, TF over GST control); with ELF4, 1.31 fold enrichment (6-mer frequency, TF over GST control); with ELK4, 1.29 fold enrichment (6-mer frequency, TF over GST control). The binding signal with ETV2 is 1.36 fold enrichment (6-mer frequency, TF over GST control); with ELF3, 1 fold enrichment (6-mer frequency, TF over GST control); with CRX, 1.08 fold enrichment (6-mer frequency, TF over GST control); with ETV1, 1.21 fold enrichment (6-mer frequency, TF over GST control); with ERF it was 1.36 fold enrichment (6-mer frequency, TF over GST control); with ETV3L it was 1.21 fold enrichment (6-mer frequency, TF over GST control). Moreover, the binding signal with ETS2 is 1.3 fold enrichment (6-mer frequency, TF over GST control); with SPDEF it was 1.18 fold enrichment (6-mer frequency, TF over GST control); with ETV7, 1.35 fold enrichment (6-mer frequency, TF over GST control); in the experiment with ELF5 it was 1.12 fold enrichment (6-mer frequency, TF over GST control); in the experiment with ETV3, 1.19 fold enrichment (6-mer frequency, TF over GST control); with ETV6, 1.27 fold enrichment (6-mer frequency, TF over GST control).
